Here are results for 57 sequences from PMC5515408, “Sequence-specific DNA binding by MYC/MAX to low-affinity non-E-box motifs”.

In all, about 4,500 sequences were measured (“log2 normalized fluorescence”: median about -0.34, highest 2% from about 3.3 on). What follows is part of a selection rich in the highest values, with near analogues and random picks from the rest.

Chain of MAX:MAX (p21) (P61244 other isoform, or with tags, fused parts or gaps): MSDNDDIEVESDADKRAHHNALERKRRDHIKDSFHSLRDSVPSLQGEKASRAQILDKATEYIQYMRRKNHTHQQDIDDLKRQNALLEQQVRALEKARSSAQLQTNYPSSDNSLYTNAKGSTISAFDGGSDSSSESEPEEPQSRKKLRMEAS

The test concerns the target MAX:MAX (p21) (human, UniProt P61244-2 1-151). Put plainly: protein-binding microarray (anti-MAX antibody); PBM: 15 mM Tris-HCl pH 7.5, 100 mM KCl, 0.075% NP40, 7.5 mM beta-mercaptoethanol, 375 ng/ul BSA, 8 ng/ul poly(dA-dT):(dA-dT), 550 ng complex, 60 min, room tempe; high values mean tight binding. As to conditions: protein: recombinant; tags: 6xHis; chain copies: 2; label: 3' end of printed strand (linker) attached to glass slide; dsDNA, one strand shown. Put shortly: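 Binding, given as log2 normalized fluorescence, was measured on a custom Agilent glass array. The array bore ~5000 unique 12-nt sequences spotted in triplicate and converted to double strands by primer extension. It was incubated with 550 ng of human His-tagged MYC:MAX or MAX:MAX dimers from E. coli for 60 min at room temperature in Tris-KCl buffer, pH 7.5, with NP40, BSA and poly(dA-dT) competitor, and bound protein was detected with anti-MAX and secondary antibodies and scanned at 543 nm.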
Turning to “CCGGCTGAGTCCTCGTATTAATAGCTAAGATTACTATATCGACG”, the binding signal was -0.692 log2 normalized fluorescence.
The figure for “CCGGCTATCACGTGGTATTAATAGCTAAGATTACTATATCGACG” is 3.15 log2 normalized fluorescence; for “CCGGCTGACATCCCGTATTAATAGCTAAGATTACTATATCGACG” it is 0.192 log2 normalized fluorescence; for “CCGGCTAACACGTTGTATTAATAGCTAAGATTACTATATCGACG” it is 3.12 log2 normalized fluorescence.
In the case of “CCGGCTGAAGCGGTGTATTAATAGCTAAGATTACTATATCGACG” it was -0.554 log2 normalized fluorescence; in that of “CCGGCTGGCACGTGGTATTAATAGCTAAGATTACTATATCGACG”, 3.26 log2 normalized fluorescence.
As for “CCGGCTGACCCATGGTATTAATAGCTAAGATTACTATATCGACG”, the binding signal is 2.08 log2 normalized fluorescence.
As for “CCGGCTGATTCGATGTATTAATAGCTAAGATTACTATATCGACG”, the binding signal was -0.732 log2 normalized fluorescence.
The figure for “CCGGCTGACACGTGGCGTTAATAGCTAAGATTACTATATCGACG” is 3.2 log2 normalized fluorescence; for “CCGGCTGACACCGTGTATTAATAGCTAAGATTACTATATCGACG” it is 1.72 log2 normalized fluorescence; for “CCGGCTGACACGTGCGCTTAATAGCTAAGATTACTATATCGACG” it is 3.16 log2 normalized fluorescence.
As to “CCGGCTGAACGTTGGTATTAATAGCTAAGATTACTATATCGACG”, the binding signal is 0.152 log2 normalized fluorescence.
As to “CCGGCTGATACATAGTATTAATAGCTAAGATTACTATATCGACG”, the binding signal is -0.533 log2 normalized fluorescence.
The figure for “CCGGCTGACACGTGAGATTAATAGCTAAGATTACTATATCGACG” is 3.29 log2 normalized fluorescence; for “CCGGCGTATACGTGGTATTAATAGCTAAGATTACTATATCGACG” it is 1.62 log2 normalized fluorescence; for “CCGGCTAATACGTGGTATTAATAGCTAAGATTACTATATCGACG” it is 1.49 log2 normalized fluorescence.
The figure for “CCGGCGCGCACGTGGTATTAATAGCTAAGATTACTATATCGACG” is 3.39 log2 normalized fluorescence.
In the case of “CCGGCACACACGTGGTATTAATAGCTAAGATTACTATATCGACG” it was 3.32 log2 normalized fluorescence; in that of “CCGGCTTACACGTGGTGTTAATAGCTAAGATTACTATATCGACG”, 3.07 log2 normalized fluorescence; in that of “CCGGCTGACCCATGGTTTTAATAGCTAAGATTACTATATCGACG”, 2 log2 normalized fluorescence.
With “CCGGCTGATTCACGGTATTAATAGCTAAGATTACTATATCGACG”, the binding signal is 0.000807 log2 normalized fluorescence.
“CCGGCTGTCACGTGGAATTAATAGCTAAGATTACTATATCGACG”: the binding signal is 3.19 log2 normalized fluorescence.
In the case of “CCGGCTGAAGAGTGGTATTAATAGCTAAGATTACTATATCGACG” it was 0.0783 log2 normalized fluorescence; in that of “CCGGCTGAGTCGAGGTATTAATAGCTAAGATTACTATATCGACG”, -0.576 log2 normalized fluorescence; in that of “CCGGCTGAGTGTCGGTATTAATAGCTAAGATTACTATATCGACG”, -0.348 log2 normalized fluorescence.
The figure for “CCGGCTGAACAAAGGTATTAATAGCTAAGATTACTATATCGACG” is -0.6 log2 normalized fluorescence; for “CCGGCTGATTCTCAGTATTAATAGCTAAGATTACTATATCGACG” it is -0.684 log2 normalized fluorescence.
In the case of “CCGGCATAGTATACAATTTAATAGCTAAGATTACTATATCGACG” it was 0.0214 log2 normalized fluorescence; in that of “CCGGCGCCCACGTGGTATTAATAGCTAAGATTACTATATCGACG”, 3.43 log2 normalized fluorescence.
Turning to “CCGGCAGACACGATGTATTAATAGCTAAGATTACTATATCGACG”, the binding signal is 3.02 log2 normalized fluorescence.
Take “CCGGCGGTCACGTGGTATTAATAGCTAAGATTACTATATCGACG”: the binding signal was 3.37 log2 normalized fluorescence.
The figure for “CCGGCTTACGCGTGGTATTAATAGCTAAGATTACTATATCGACG” is 3.27 log2 normalized fluorescence; for “CCGGCGGACACGTGCTATTAATAGCTAAGATTACTATATCGACG” it is 3.15 log2 normalized fluorescence; for “CCGGCTGACCCGTGGTATTAATAGCTAAGATTACTATATCGACG” it is 2.38 log2 normalized fluorescence.
In the case of “CCGGCTGACCTGCTGTATTAATAGCTAAGATTACTATATCGACG” it was 0.214 log2 normalized fluorescence.
In the case of “CCGGCTGACACGCCATATTAATAGCTAAGATTACTATATCGACG”, the binding signal is 2.41 log2 normalized fluorescence.
The figure for “CCGGCCGACGCGTGGTATTAATAGCTAAGATTACTATATCGACG” is 3.33 log2 normalized fluorescence; for “CCGGCTGCGACGTGGTATTAATAGCTAAGATTACTATATCGACG” it is 2.27 log2 normalized fluorescence.
In the case of “CCGGCAGACACGTGGTCTTAATAGCTAAGATTACTATATCGACG” it was 3.43 log2 normalized fluorescence; in that of “CCGGCTGAGTCTGCGTATTAATAGCTAAGATTACTATATCGACG”, -0.699 log2 normalized fluorescence; in that of “CCGGCTGACACGTCGTTTTAATAGCTAAGATTACTATATCGACG”, 1.92 log2 normalized fluorescence.
In the case of “CCGGCTGCCACGTGGTATTAATAGCTAAGATTACTATATCGACG” it was 3.42 log2 normalized fluorescence; in that of “CCGGCTGACACGTGGGCTTAATAGCTAAGATTACTATATCGACG”, 3.35 log2 normalized fluorescence; in that of “CCGGCAGGCACGTGGTATTAATAGCTAAGATTACTATATCGACG”, 3.21 log2 normalized fluorescence.
As to “CCGGCTGAAGGCAAGTATTAATAGCTAAGATTACTATATCGACG”, the binding signal was -0.39 log2 normalized fluorescence.
In the case of “CCGGCTTCCACGTGGTATTAATAGCTAAGATTACTATATCGACG” it was 3.13 log2 normalized fluorescence.
The figure for “CCGGCTGAATGTCTGTATTAATAGCTAAGATTACTATATCGACG” is 0.29 log2 normalized fluorescence; for “CCGGCCTGCACGTGGTATTAATAGCTAAGATTACTATATCGACG” it is 3.26 log2 normalized fluorescence.
For “CCGGCTGAGACCCTGTATTAATAGCTAAGATTACTATATCGACG”, the binding signal is -0.583 log2 normalized fluorescence.
The figure for “CCGGCAGACACGTGATCTTAATAGCTAAGATTACTATATCGACG” is 3.05 log2 normalized fluorescence.
In the case of “CCGGCTGACCCAACGTATTAATAGCTAAGATTACTATATCGACG” it was -0.297 log2 normalized fluorescence; in that of “CCGGCTGACTCAAGGTATTAATAGCTAAGATTACTATATCGACG”, 0.208 log2 normalized fluorescence; in that of “CCGGCTGAGGTGGTGTATTAATAGCTAAGATTACTATATCGACG”, -0.0636 log2 normalized fluorescence.
In the case of “CCGGCTGAGGGTGCGTATTAATAGCTAAGATTACTATATCGACG” it was 0.326 log2 normalized fluorescence; in that of “CCGGCTGATGTTTTGTATTAATAGCTAAGATTACTATATCGACG”, -0.281 log2 normalized fluorescence; in that of “CCGGCTGACACGTGCTTTTAATAGCTAAGATTACTATATCGACG”, 3.34 log2 normalized fluorescence.
For the sequence “CCGGCTGATGCTGAGTATTAATAGCTAAGATTACTATATCGACG”, the binding signal was 0.00915 log2 normalized fluorescence.
